High-throughput results deposited in PubChem by Broad Institute.
Compounds with a hit are over-represented: about 1.2% of the library has one in this group of screens.
RAD52 inh – inhibitors of human RAD52 DNA annealing; P43351; recombinant RAD52 DNA annealing, FRET fluorescence; inhibition, % at 18.7 µM; actives 0.46% (n = 360,000);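 active means every replicate showing at least 50% inhibition; inconclusive means mean inhibition at least 50% but not in every replicate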
Casp6 inh – caspase-6 (human) enzyme inhibition. P55212. purified caspase-6, Z-VEID-R110 cleavage fluorescence. inhibition, % at 12.5 µM. actives 0.53% (n = 350,000);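 active means mean inhibition across replicates at least about 35%, with every replicate also reaching that limit, limit read from the data; inconclusive means only one of the two criteria met; inactive means neither criterion met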
RAD54 branch – inhibitors of human RAD54 branch migration | RAD54 Holliday junction branch migration, FAM/BHQ fluorescence | Q92698 | inhibition, % at 10.4 µM | actives 0.14% (n = 360,000);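 active means mean normalized replicate activity at least 40 and at least half of replicates scoring 40 or more; inconclusive means only one of the two criteria met; inactive means mean below 40 and under half of replicates reaching 40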;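 further: inhibitors cause a drop in the FAM fluorescence signal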
N-glyco inh – N-linked glycosylation inhibition; D54 ERlucT glycosylation luciferase reporter, 24 h; percent of 100 nM tunicamycin response; reporter increase, % at 12.5 µM; actives 0.23% (n = 360,000);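 active means mean luciferase reporter signal, scaled so untreated is 0 and the glycosylation-blocking control 100, at or above a set limit in every replicate; inconclusive means mean reaches the limit but not every replicate does; inactive means mean below the limit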;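 further: luciferase carries N-glycosylation sites so blocking glycosylation raises the light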
NSD2 inh – NSD2 (human) methyltransferase inhibition. O96028. NSD2 peptide methylation, AlphaScreen, 120 min. inhibition, % at 12.5 µM. actives 0.54% (n = 310,000); in the data active means inhibition above about 50%
Target sequence (O96028 whole entry, looked up): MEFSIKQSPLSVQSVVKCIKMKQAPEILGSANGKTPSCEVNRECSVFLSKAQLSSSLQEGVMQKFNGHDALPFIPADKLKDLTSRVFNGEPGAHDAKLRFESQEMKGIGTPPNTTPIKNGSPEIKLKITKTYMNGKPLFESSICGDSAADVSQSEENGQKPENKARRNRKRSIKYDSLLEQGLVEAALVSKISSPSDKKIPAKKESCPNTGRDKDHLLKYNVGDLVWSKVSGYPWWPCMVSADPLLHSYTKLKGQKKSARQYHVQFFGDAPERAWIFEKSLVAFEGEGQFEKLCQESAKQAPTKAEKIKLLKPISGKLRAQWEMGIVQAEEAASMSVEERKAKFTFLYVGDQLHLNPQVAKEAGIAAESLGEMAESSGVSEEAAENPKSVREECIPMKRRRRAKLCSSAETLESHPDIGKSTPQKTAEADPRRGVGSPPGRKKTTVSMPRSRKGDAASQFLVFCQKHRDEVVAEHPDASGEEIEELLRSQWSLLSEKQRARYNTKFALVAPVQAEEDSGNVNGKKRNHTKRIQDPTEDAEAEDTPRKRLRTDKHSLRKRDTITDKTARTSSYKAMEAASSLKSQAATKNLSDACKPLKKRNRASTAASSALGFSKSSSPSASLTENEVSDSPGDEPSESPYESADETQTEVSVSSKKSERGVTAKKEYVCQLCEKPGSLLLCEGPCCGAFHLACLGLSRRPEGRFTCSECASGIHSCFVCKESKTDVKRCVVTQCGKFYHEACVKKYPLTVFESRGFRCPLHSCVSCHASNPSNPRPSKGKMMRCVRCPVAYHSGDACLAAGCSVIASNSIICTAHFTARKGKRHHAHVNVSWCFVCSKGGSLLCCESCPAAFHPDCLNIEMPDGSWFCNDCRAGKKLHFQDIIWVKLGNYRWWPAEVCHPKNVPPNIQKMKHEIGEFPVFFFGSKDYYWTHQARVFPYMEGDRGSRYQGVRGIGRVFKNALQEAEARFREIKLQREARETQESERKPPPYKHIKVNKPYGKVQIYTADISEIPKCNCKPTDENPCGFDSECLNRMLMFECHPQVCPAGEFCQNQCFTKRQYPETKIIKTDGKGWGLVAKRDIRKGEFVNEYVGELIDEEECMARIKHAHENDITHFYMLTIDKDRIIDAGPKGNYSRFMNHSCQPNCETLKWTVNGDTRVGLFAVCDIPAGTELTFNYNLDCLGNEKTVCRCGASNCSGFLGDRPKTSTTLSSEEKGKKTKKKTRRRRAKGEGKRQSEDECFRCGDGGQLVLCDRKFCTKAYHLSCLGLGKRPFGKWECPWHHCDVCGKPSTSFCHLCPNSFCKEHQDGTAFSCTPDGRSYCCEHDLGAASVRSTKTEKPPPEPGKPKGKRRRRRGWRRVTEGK
Rad54 DNA ctr – counter-screen for Rad54 inhibitors: DNA binding compounds. shares compounds with RAD54 branch. AID 651673. AC50, µM (series often up to 35 µM). actives 8% (n = 460). Acridine orange-DNA displacement, fluorescence polarization, 20 min;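 active means signal drop giving an AC50 within twice the top valid tested concentration of each sample, actives reach about 35 µM in these data; inactive means activity opposite to expected, plus the rest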;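 further: polarization loss reports compound binding to salmon sperm DNA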
RAD52 DNA ctr – DNA binding artifact in RAD52 counter-screen. Salmon sperm DNA/acridine orange FP displacement. shares compounds with RAD52 inh. actives 8% (n = 1,000). AC50, µM;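 active means fitted half-maximal concentration for signal loss at or below twice the highest dose tested, in every separate run, actives reach about 64 µM in these data; inconclusive means runs disagree, or flat partial signal loss, or poor fit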
Each line names hits and unclear results; the compound was inactive in the other large screens (follow-up assays come after a bar, where shown).

COc1ccc2c(c1)OC[C@H]1[C@H]2N2C(=O)c3ccc(F)cc3NC(=O)[C@@]2(C)[C@H]1c1ccccc1	none (no result: NSD2 inh)
O=C(Nc1ccc(Nc2ccncc2)cc1)c1ccc(Nc2ccnc3ccc([N+](=O)[O-])cc23)cc1	RAD52 inh 93.6, RAD54 branch 128.3 | Rad54 DNA ctr inactive | RAD52 DNA ctr inactive
CCCCN(CC)CCNC(=S)Nc1ccc2nc(N3CCN(C)CC3)cc(C)c2c1	RAD52 inh 59.6, RAD54 branch 55.4 | Rad54 DNA ctr inactive | RAD52 DNA ctr inactive
CC1CCCN(CCCNC(=O)c2cc3c(Cl)nc4ccccc4c3s2)C1 (stereo not given)	RAD52 inh 66.8, RAD54 branch 92.0, N-glyco inh inconclusive (no result: NSD2 inh) | Rad54 DNA ctr inactive | RAD52 DNA ctr 39.4µM
COc1ccc(OC)c(Nc2nc(NCCO)c3ccccc3n2)c1	RAD52 inh 88, RAD54 branch 94 | Rad54 DNA ctr inactive | RAD52 DNA ctr inactive
Cc1nc2ccccc2c2oc(C(=O)NCCCN3CCCC(C)C3)cc12 (stereo not given)	none
CCN=C1S/C(=C\c2ccc(-c3cccc(C(=O)O)c3)o2)C(=O)N1CC	none (no result: RAD52 inh, Casp6 inh, RAD54 branch)
CC(=O)Nc1cc(-c2cccc(C(=O)NCCN(C)C)c2)cn2c(-c3ccc(C(C)=O)cc3)cnc12	RAD52 inh 70.6, RAD54 branch 100.8 | Rad54 DNA ctr inactive | RAD52 DNA ctr inactive
COc1ccc2c(c1)OC[C@H]1[C@@H]2N2C(=O)[C@@H](C)NC(=O)[C@@]2(C)[C@H]1c1ccccc1	none (no result: NSD2 inh)
CCOC(=O)c1c(N)n(-c2ccc(N)cc2)c2nc3ccccc3nc12	none (no result: RAD54 branch)
CCN1CCN(c2cc(C)c3cc(NC(=S)N4CCCC(C)C4)ccc3n2)CC1 (stereo not given)	RAD52 inh 52.0, RAD54 branch 63.3 (no result: NSD2 inh) | Rad54 DNA ctr inactive | RAD52 DNA ctr inactive
CCN1CCN(Cc2ccc(NC(=O)c3cc(NC(=O)c4cc(-c5ccc(OC)cc5)n[nH]4)cc(OC)c3)cc2C(F)(F)F)CC1	none (no result: NSD2 inh)
CC(C)OCC(O)CN1CCN(CCN2C(=O)c3cccc4cccc(c34)C2=O)CC1 (stereo not given)	RAD52 inh 93, RAD54 branch 79, N-glyco inh 33 | Rad54 DNA ctr inactive | RAD52 DNA ctr inactive
Cn1c(=O)cc(SCC(=O)NCCCN2CCOCC2)c2ccccc21	none (no result: RAD52 inh, Casp6 inh, N-glyco inh)
O=C(Nc1ccccc1)c1cc(S(=O)(=O)N2CCOCC2)cs1	RAD54 branch inconclusive (no result: RAD52 inh, Casp6 inh, NSD2 inh) | Rad54 DNA ctr inactive
COc1cccc(-c2nc(N3CCN(c4ccccc4)CC3)c3ccccc3n2)c1O	none (no result: RAD52 inh, Casp6 inh)
COc1ccc(OC)c(Nc2nc(NCCCN(C)C)nc(N)c2[N+](=O)[O-])c1	RAD52 inh 95, RAD54 branch 74 | Rad54 DNA ctr inactive | RAD52 DNA ctr inactive
COc1cc2nc(Nc3ccc(F)cc3)nc(N)c2cc1OC	RAD52 inh 61.7, RAD54 branch 58.9 (no result: Casp6 inh) | Rad54 DNA ctr inactive | RAD52 DNA ctr 59.3µM
O=C(O)CCC(=O)N1N=C(c2ccco2)CC1c1cccs1 (stereo not given)	none (no result: RAD54 branch)
COc1ccc(OC)c2sc(N(CCN(C)C)C(=O)c3ccc4ccccc4c3)nc12	RAD52 inh 93, RAD54 branch 69 | Rad54 DNA ctr inactive | RAD52 DNA ctr inactive
Oc1ccc(Nc2nc(N3CCCC3)c3ccccc3n2)cc1	RAD52 inh 67, RAD54 branch 60, N-glyco inh 53 (no result: NSD2 inh) | Rad54 DNA ctr inactive | RAD52 DNA ctr inactive
CCN1C(=O)CCN(C2CCCC2)c2nc(Nc3ccc(C(=O)NC4CCN(C)CC4)cc3OC)ncc21	RAD52 inh 63, RAD54 branch inconclusive, N-glyco inh 55 (no result: NSD2 inh) | Rad54 DNA ctr inactive | RAD52 DNA ctr inactive
Cc1ccc2nc3c(c(Nc4ccc(O)cc4)c2c1)CCC3	RAD54 branch 66.6 | Rad54 DNA ctr inactive | RAD52 DNA ctr inactive
CCOC(=O)c1c(NC(=O)c2ccc(S(=O)(=O)N3CCOCC3)cc2)sc2c1CCN(C)C2	RAD52 inh 59.2, RAD54 branch 88.6 | Rad54 DNA ctr inactive | RAD52 DNA ctr inactive
O=C(CN1CCCCC1)n1c2ccccc2c2ccccc21	RAD52 inh 61, RAD54 branch 100 | Rad54 DNA ctr inactive | RAD52 DNA ctr inactive
O=C(NC1CCCc2ccccc21)c1ccccc1Cl (stereo not given)	none
